Data as given in PubChem BioAssay (NCI).
This is part of a sample that, as a whole, favours compounds with a hit. Of some 83,000 tested, about 20% had one in any assay.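 Single-concentration screen, 48 h exposure, 96-well plates. Endpoint: percent growth. Below 10 = active.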 Unmarked numbers belong to inactive results. Calls of active or inactive are those of the source.

Test system: SF-295 CNS
Experiment: NCI-60 one-dose screen, 48 h (100 = growth as untreated, 0 = no growth, -100 = all killed)
Settings: 10 µM unless noted

SMILES	growth
CN(C)Cc1ccc(NC(=O)c2cncc(C#Cc3cnc(N)c4ncccc34)c2)cc1C(F)(F)F	76.4%
COC(=O)c1c(C)nc(C)c2c1C(=O)C=C(NCc1ccccc1)C2=O	87.2%
N#CSc1c[nH]c2ccc(/C=C/C(=O)/C=C(O)/C=C/c3ccc4[nH]cc(SC#N)c4c3)cc12	57.3%
Cc1ccc(-c2nc(SCC(=O)N3CCN(c4cc5c(cc4F)c(=O)c(C(=O)O)cn5C4CC4)CC3)nc(Cl)c2C#N)cc1	97.4%
COC(=O)/C=C1/SC(=NCc2ccccc2)N(CCc2c[nH]c3ccccc23)C1=O	89.9%
C=C(C)[C@@H]1CC[C@]2(C(=O)N3CCN(C)CC3)CC[C@]3(C)[C@H](CC[C@@H]4[C@@](C)(CCC(=O)O)[C@H](C(=C)C)CC[C@]43C)[C@@H]12	78.8%
Nc1[nH]nc2nc(-c3ccccc3)n3c4ccccc4nc3c12	93.2%
CN1CCOCCN(C)Cc2ccc3ccc(cc3c2)CN(C)CCOCCN(C)Cc2ccc3ccc(cc3c2)C1	103%
COc1ccc(/C=N/Nc2c3ccccc3nc3ccccc23)cc1	90.3%
C=C1C(=O)O[C@H]2[C@H]1CC/C(CNC(=O)Cc1c[nH]c3ccccc13)=C\CC[C@@]1(C)O[C@@H]21	69.9%
COc1ccc2c(c1)CC[C@@H]1[C@@H]2CC[C@]2(C)c3c(cc(C#N)c4c3sc3ccccc34)C[C@@H]12	103%
O=C(c1c[nH]c2ccccc12)c1n[nH]c(=S)n1-c1ccc([N+](=O)[O-])cc1	104%
Cc1c2cnccc2c(C)c2c1c1cc(CO)ccc1n2C	-26.6% (active)
COc1cc(-c2nccc3[nH]c(-c4cccc5[nH]ccc45)nc23)cc(OC)c1OC	21%
Clc1ccc(-c2nc(C(Cl)Cl)nc3cc(-c4ccccc4)nn23)cc1	14.3%
CC1=Nc2cnc(Nc3ccc(N4CCCCC4)cc3)nc2Nc2ccccc21	83.8%
CN(C)c1ccc([C@@H](C(=O)Nc2cccc([N+](=O)[O-])c2)N(C(=O)c2cc3ccccc3[nH]2)c2cccc([N+](=O)[O-])c2)cc1	100%
O=C(CSc1nnnn1-c1ccccc1)Nc1ccc(Oc2ccccc2)cc1	100%
COc1cc(/C=C/C(=O)c2cccc(-n3cc(-c4ccc(Cl)cc4)[nH]c3=O)c2)ccc1O	76.7%
Oc1c(CN2CCC(N3CCOCC3)CC2)cc(Cc2cc(CN3CCC(N4CCOCC4)CC3)c(O)c3ncccc23)c2cccnc12	-21.1% (active)
c1ccc2cc(Cn3cc(CSc4nc5ccccc5s4)nn3)ccc2c1	96.5%
CN(C)Cc1cc(C(C)(C)C)cc(Br)c1O	97.3%
CCN(CC)CCOc1ccc(/C(=C(\C)Cc2ccc(OC)cc2)c2ccc(OC(=O)NCc3ccccc3)cc2)cc1	59.4%
C=C1C(=O)O[C@H]2[C@H]1CC/C(COC(=O)NCc1ccc(Cn3c(=O)sn(-c4ccc(I)cc4)c3=O)cc1)=C\CC[C@@]1(C)O[C@@H]21	99.8%
O=c1oc2ccccc2cc1-c1nn(-c2ccccc2)cc1-c1nn[nH]n1	99.7%
O=c1oc2c(cc1-c1ccccc1)c(=O)[nH]c1ccccc12	94.6%
CC1=C(Cl)C(=O)c2cc(C)ccc2C1=O	108%

Test system: SF-539 CNS
Experiment: as above
Settings: 10 µM unless noted

SMILES	growth
O=c1oc2c(cnc3ccccc32)cc1-c1cccc(Cl)c1	95.2%
CCOC(=O)c1c(C)nc2c(c1N)C(=O)C(=O)N2Cc1ccc(OC)cc1	45.5%
CCNC(=O)N1CCc2c(Br)c3c(c(OC)c2C1Cc1ccc(OC)cc1)OCO3 (configuration not stated)	22.6%
COc1cc2c(c(OC)c1OC)CCC(c1cccc(C(=O)Nc3ccc(Br)cc3)c1)O2 (configuration not stated)	76.6%
OC1CSSC1Cn1cnc2c(Nc3ccc(OCc4cccc(F)c4)c(Cl)c3)ncnc21 (configuration not stated)	-3.08% (active)
Cc1ccc(OCCOCCOCCOc2ccc(C)n(O)c2=S)c(=S)n1O	45.8%
C=CN(C(=O)N1CCN(c2cc3c(cc2F)c(=O)c(C(=O)O)cn3C2CC2)CC1)c1nc(-c2ccc(Cl)cc2)cs1	67%
C#CCOc1cccc(Nc2ncnc3cc(NC(=O)CCl)ccc23)c1	-80.4% (active)
Cc1nc2ccccc2c(/C=C/c2ccc(F)cc2)c1C(=O)/C=C/c1ccccc1	1.11% (active)
COc1cc(/C=C/C(=O)N2CCN(C(=O)c3cc(OC)c(OC)c(OC)c3)CC2)ccc1OCCCOc1cc2c(cc1OC)C(=O)N1CCC[C@H]1C=N2	-32.3% (active)
O=C(NC1CCC(Br)CC1)C1CCCC(S(=O)(=O)NC2CCCCC2)C1 (configuration not stated)	28.8% [25 µM]
COc1cc(/C=C/c2cn[nH]c2-c2ccc(C)cc2)cc(OC)c1OC	41.7%
COc1ccc(C/C(C)=C(\c2ccc(Cl)cc2)c2ccc(OCCN3CCCC3)cc2)cc1	88%
CN(C)Cc1ccc(NC(=O)c2cncc(C#Cc3cnc(N)c4ncccc34)c2)cc1C(F)(F)F	58.4%
COC(=O)c1c(C)nc(C)c2c1C(=O)C=C(NCc1ccccc1)C2=O	96.9%
N#CSc1c[nH]c2ccc(/C=C/C(=O)/C=C(O)/C=C/c3ccc4[nH]cc(SC#N)c4c3)cc12	13.5%
Cc1ccc(-c2nc(SCC(=O)N3CCN(c4cc5c(cc4F)c(=O)c(C(=O)O)cn5C4CC4)CC3)nc(Cl)c2C#N)cc1	100%
COC(=O)/C=C1/SC(=NCc2ccccc2)N(CCc2c[nH]c3ccccc23)C1=O	105%
C=C(C)[C@@H]1CC[C@]2(C(=O)N3CCN(C)CC3)CC[C@]3(C)[C@H](CC[C@@H]4[C@@](C)(CCC(=O)O)[C@H](C(=C)C)CC[C@]43C)[C@@H]12	92.6%
Nc1[nH]nc2nc(-c3ccccc3)n3c4ccccc4nc3c12	103%

SMILES	growth
CN1CCOCCN(C)Cc2ccc3ccc(cc3c2)CN(C)CCOCCN(C)Cc2ccc3ccc(cc3c2)C1	79.3%
COc1ccc(/C=N/Nc2c3ccccc3nc3ccccc23)cc1	95.4%
C=C1C(=O)O[C@H]2[C@H]1CC/C(CNC(=O)Cc1c[nH]c3ccccc13)=C\CC[C@@]1(C)O[C@@H]21	-27.1% (active)
COc1ccc2c(c1)CC[C@@H]1[C@@H]2CC[C@]2(C)c3c(cc(C#N)c4c3sc3ccccc34)C[C@@H]12	105%
O=C(c1c[nH]c2ccccc12)c1n[nH]c(=S)n1-c1ccc([N+](=O)[O-])cc1	94.1%
Cc1c2cnccc2c(C)c2c1c1cc(CO)ccc1n2C	-68% (active)
COc1cc(-c2nccc3[nH]c(-c4cccc5[nH]ccc45)nc23)cc(OC)c1OC	3.35% (active)
Clc1ccc(-c2nc(C(Cl)Cl)nc3cc(-c4ccccc4)nn23)cc1	44%
CC1=Nc2cnc(Nc3ccc(N4CCCCC4)cc3)nc2Nc2ccccc21	79.9%
CN(C)c1ccc([C@@H](C(=O)Nc2cccc([N+](=O)[O-])c2)N(C(=O)c2cc3ccccc3[nH]2)c2cccc([N+](=O)[O-])c2)cc1	90.3%
O=C(CSc1nnnn1-c1ccccc1)Nc1ccc(Oc2ccccc2)cc1	111%
COc1cc(/C=C/C(=O)c2cccc(-n3cc(-c4ccc(Cl)cc4)[nH]c3=O)c2)ccc1O	84.2%
Oc1c(CN2CCC(N3CCOCC3)CC2)cc(Cc2cc(CN3CCC(N4CCOCC4)CC3)c(O)c3ncccc23)c2cccnc12	6.51% (active)
c1ccc2cc(Cn3cc(CSc4nc5ccccc5s4)nn3)ccc2c1	95.3%
CN(C)Cc1cc(C(C)(C)C)cc(Br)c1O	88.6%
CCN(CC)CCOc1ccc(/C(=C(\C)Cc2ccc(OC)cc2)c2ccc(OC(=O)NCc3ccccc3)cc2)cc1	65.6%
C=C1C(=O)O[C@H]2[C@H]1CC/C(COC(=O)NCc1ccc(Cn3c(=O)sn(-c4ccc(I)cc4)c3=O)cc1)=C\CC[C@@]1(C)O[C@@H]21	98.7%
O=c1oc2ccccc2cc1-c1nn(-c2ccccc2)cc1-c1nn[nH]n1	97.4%
O=c1oc2c(cc1-c1ccccc1)c(=O)[nH]c1ccccc12	106%
CC1=C(Cl)C(=O)c2cc(C)ccc2C1=O	116%
